Screens (PubChem BioAssay)
AGP1-GFP MLPCN – alters AGP1-GFP fluorescence in TOR pathway yeast screen. S. cerevisiae AGP1-GFP multiplex flow cytometry, 3 h; GFP as percent of DMSO wells. GFP response vs DMSO, % at 10 µM. hit rate 0.02% among 320,000. AID 2066;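 active means GFP response relative to DMSO above a set limit, near screen average plus 3 SD, cut at about 150% in these data; inconclusive means fewer than 70 cells counted for the yeast strain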;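 further: median GFP channel fluorescence of the gated AGP1 strain per well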
LAP4-GFP MLPCN – modulators of TOR pathway LAP4-GFP in S. cerevisiae. hit rate 0.34% among 320,000. S. cerevisiae LAP4-GFP multiplex, flow cytometry GFP, 3 h; median GFP as percent of DMSO wells. GFP response vs DMSO, % at 10 µM;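 active means GFP response vs DMSO above a set limit, about the screen mean plus 3 SD, cut at about 150% in these data; inconclusive means under 70 cell events counted for the yeast strain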
CIT2-GFP yeast – alters CIT2-GFP fluorescence in TOR pathway yeast screen; S. cerevisiae CIT2-GFP strain, flow cytometry, 3 h; 100 means same as DMSO wells; GFP response vs DMSO, % at 10 µM; hit rate 0.065% among 320,000; AID 2029;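 active means GFP response relative to DMSO above a set limit, near the screen mean plus 3 SD, cut at about 150% in these data; inconclusive means Fewer than 70 cells measured for a yeast strain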;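 further: ratio of well median GFP fluorescence to mean of DMSO wells on the plate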
RPL19A TOR yeast – alters RPL19A-GFP fluorescence in TOR pathway yeast screen; S. cerevisiae RPL19A-GFP strain, flow cytometry, 3 h; hits give low values; percent response vs DMSO, % at 10 µM; hit rate 0.3% among 330,000;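 active means percent response vs DMSO below 50%; inconclusive means fewer than 70 events counted for the yeast strain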;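 further: median channel GFP fluorescence of the barcoded RPL19A-GFP strain; ratio of sample median GFP to plate DMSO average so 100% = DMSO; lower means less RPL19A-GFP as with rapamycin TOR inhibition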
JMJD2C inh – human JMJD2C demethylase inhibition; inhibition, % at 2.35 µM; Q9H3R0; GST-JMJD2C(1-420) H3K9me3 demethylation, DELFIA europium; hit rate 0.069% among 330,000;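 active means more than half of a compound's replicate wells show inhibition beyond 50%, single wells judged on their own value; inconclusive means some, but no more than half, of replicates pass 50% inhibition; inactive means no replicate passes 50% inhibition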;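 further: signal counts dimethyl H3K9 product captured on neutravidin plate; 0% = median of DMSO wells and 100% = 0.3 times that DMSO median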
Target sequence (Q9H3R0 1-420 limits assumed): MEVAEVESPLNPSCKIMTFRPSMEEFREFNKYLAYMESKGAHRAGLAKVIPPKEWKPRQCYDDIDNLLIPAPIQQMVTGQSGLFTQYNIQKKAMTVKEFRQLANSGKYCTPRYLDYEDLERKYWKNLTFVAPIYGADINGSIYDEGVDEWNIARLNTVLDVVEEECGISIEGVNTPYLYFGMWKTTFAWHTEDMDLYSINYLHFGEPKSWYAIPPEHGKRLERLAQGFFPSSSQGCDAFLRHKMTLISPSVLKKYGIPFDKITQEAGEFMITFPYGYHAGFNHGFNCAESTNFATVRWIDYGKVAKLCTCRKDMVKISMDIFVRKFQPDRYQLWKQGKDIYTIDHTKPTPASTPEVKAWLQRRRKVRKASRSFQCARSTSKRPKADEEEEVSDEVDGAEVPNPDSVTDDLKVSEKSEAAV
MEP2 TOR yeast – alters MEP2-GFP fluorescence in TOR pathway yeast screen | S. cerevisiae MEP2-GFP strain, flow cytometry GFP, 3 h; 100% = DMSO control level | GFP response vs DMSO, % at 10 µM | hit rate 0.51% among 330,000 | AID 2016;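 active means GFP response versus DMSO above a set limit, roughly screen mean plus 3 SD, cut at about 180% in these data; inconclusive means fewer than 70 cells counted for a yeast strain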;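 further: median GFP fluorescence of the barcode-gated MEP2-GFP cells per well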
LAP4 cherry2 – yeast LAP4-GFP modulation, second cherry pick; AID 2621; GFP response vs DMSO, % at 10 µM; shares compounds with LAP4-GFP MLPCN; S. cerevisiae LAP4-GFP strain, flow cytometry GFP, 3 h; hit rate 20% among 590;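 active means GFP signal as percent of the solvent control above about 150%, meaning raised reporter expression, limit read from the data; inconclusive means fewer than 70 cells counted in the well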;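 further: ratio of well median GFP fluorescence to plate DMSO mean so 100% = DMSO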
MEP2 cherry2 – second confirmation of modulators of TOR reporter MEP2-GFP in yeast. S. cerevisiae MEP2-GFP strain, flow cytometry GFP, 3 h. shares compounds with LAP4-GFP MLPCN. GFP response vs DMSO, % at 10 µM. hit rate 10% among 590;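 active means GFP signal above 150% of the solvent control wells, that is a rise of more than half; inconclusive means fewer than 70 yeast cells counted in the well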;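 further: median channel GFP fluorescence of all gated yeast cells per well; ratio of median GFP to plate DMSO average so 100% = DMSO level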
RPL19A GFP CP2 – yeast RPL19A-GFP TOR reporter modulation, second cherry pick | hit rate 3% among 590 | AID 2623 | GFP response vs DMSO, % at 10 µM | shares compounds with LAP4-GFP MLPCN | S. cerevisiae RPL19A-GFP strain, flow cytometry GFP, 3 h; hits give low values; 100% means same as DMSO wells;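 active means under 65% GFP response relative to DMSO; inconclusive means yeast strain with under 70 measured events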;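 further: median GFP channel fluorescence per well over the all cells gate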
CIT2-GFP pick2 – second confirmation of modulators of TOR reporter CIT2-GFP in yeast; AID 2624; shares compounds with LAP4-GFP MLPCN; hit rate 8% among 590; GFP response vs DMSO, % at 10 µM; S. cerevisiae CIT2-GFP strain, flow cytometry GFP, 3 h; DMSO control wells read 100%;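 active means GFP response vs DMSO above about 150%, limit read from the data; inconclusive means fewer than 70 events counted for a yeast strain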;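 further: median green fluorescence per well over all gated yeast cells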
AGP1 GFP CP2 – reconfirmed modulator of AGP1-GFP TOR reporter in yeast | 590 tested, under 10 active | percent response vs DMSO, % at 10 µM | AID 2643 | S. cerevisiae AGP1-GFP strain, flow cytometry GFP, 3 h | shares compounds with LAP4-GFP MLPCN;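 active means over 150 percent of DMSO response; inconclusive means yeast strain measured with under 70 events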;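 further: median GFP channel fluorescence over all cells without mother daughter split; sample median GFP divided by mean DMSO control so 100% equals DMSO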
Yeast autofluor – counter-screen for compound autofluorescence in yeast s288c cells; fluorescence change (kMESF span) at 33 µM; shares compounds with LAP4-GFP MLPCN; 610 tested, under 10 active; S. cerevisiae s288c, 520 nm autofluorescence, flow cytometry, 3 h; hits give high values; zero means same as solvent-only cells; AID 2757;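 active means fluorescence span over the dose series, or activity score, above about 33, limit read from the data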
Yeast autofl DR – counter-screen for autofluorescence of TOR hits in yeast s288c; shares compounds with LAP4-GFP MLPCN; fluorescence change (span) at 33 µM; 110 tested, under 10 active; S. cerevisiae s288c parental, compound autofluorescence, flow cytometry, 3 h;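 active means fluorescence change span, or the activity score built from it, above 25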
TORC1 bypass – stops wildtype yeast growth while TORC1 bypass cells still grow; shares compounds with LAP4-GFP MLPCN; S. cerevisiae BY4741 spot growth rating, 48-72 h; hits give low values; growth rating (0-3) at 30 µM; 120 tested, under 10 active; AID 504456;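 active means growth rating at most 1 for wild type yeast while the TORC1 bypass strain still grows fully, rated 3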
* marks the source's active call; other numbers are inactive results; ? = inconclusive; / = no result given. Rows were chosen to be rich in hits. Some 0.97% of all compounds tested hit in one or more screens of this group.

SMILES	AGP1-GFP MLPCN	LAP4-GFP MLPCN	CIT2-GFP yeast	RPL19A TOR yeast	JMJD2C inh	MEP2 TOR yeast	LAP4 cherry2	MEP2 cherry2	RPL19A GFP CP2	CIT2-GFP pick2	AGP1 GFP CP2	others
O=C1c2cccc3c([N+](=O)[O-])ccc(c23)C(=O)N1CCc1ccccn1	87.6	152.2*	123.0	95.6	5.9	167.2	/	/	/	/	/	Yeast autofluor=11.6
O=C(O)c1ccc(N2C(=O)CC(N3CCN(c4cccc(Cl)c4)CC3)C2=O)cc1 (centres undefined)	99.6	98.4	105.4	103.9	-0.2	112.2	/	/	/	/	/
CCOC(=O)c1c(C)[nH]c(C(=O)COC(=O)/C=C/c2ccc(OCC#N)c(OC)c2)c1C	105.4	97.9	96.4	103.1	0.7	97.6	/	/	/	/	/
COc1cccc(CNC(=O)CCS(=O)(=O)Cc2ccc(C)cc2)c1	97.3	92.7	101.6	99.5	4.6	96.4	/	/	/	/	/
CC(C)(C)c1ccc(NC(=O)COC(=O)c2ccc([N+](=O)[O-])s2)cc1	46.4	211.2*	95.3	69.7	-1.8	168.0	226.0*	223.0*	85.7	131.2	79.8	Yeast autofluor=4.51;Yeast autofl DR=1.39;TORC1 bypass=0
OC(CN1CCCCC1)Cn1c2ccccc2c2ccccc21 (centres undefined)	103.7	101.9	96.5	105.8	-6.8	97.3	/	/	/	/	/
O=C(C#Cc1ccccc1)c1cccc([N+](=O)[O-])c1	99.0	201.9*	91.8	77.4	-2.2	95.4	/	/	/	/	/	Yeast autofluor=0.31
O=C(Nc1ccnn1C1CCN(Cc2ccccc2OC(F)F)CC1)c1cccnc1	101.6	90.6	100.8	100.4	25.5	93.6	/	/	/	/	/
C[C@]12CCC(=O)C=C1C=C[C@@H]1[C@@H]2CC[C@@]2(C)[C@H]1CC[C@@]21CCC(=O)O1	90.1	91.1	92.2	102.5	7.7	98.5	/	/	/	/	/
N/C(Cc1ccc(Cl)cc1)=N\OC(=O)c1ccc2ccccc2c1	102.5	98.3	102.4	106.8	-6.3	107.5	/	/	/	/	/
COc1cccc(-c2nc(CS(=O)(=O)CC(=O)NC3CCCCC3C)c(C)o2)c1 (centres undefined)	99.9	88.8	99.5	99.5	35.0	99.0	/	/	/	/	/
CCCCC(=O)Nc1cccc(NC(=O)c2cccnc2Cl)c1	105.3	106.6	95.5	96.5	-1.3	97.5	/	/	/	/	/
Cc1[nH]c2ccccc2c1C(=O)COC(=O)c1ccc([N+](=O)[O-])s1	19.2	68.6	94.8	62.4	6.9	123.6	138.3	179.9*	77.3	143.2	69.7	Yeast autofluor=6.78
CCCCc1ccc(NC(=O)CC(C)=O)cc1	103.2	110.2	102.9	106.8	9.8	110.2	143.3	174.7*	107.5	151.6*	101.4	Yeast autofluor=0
Cc1cc(C)cc(NC(=O)CN2CCc3cc4c(cc3C2C)OCCCO4)c1 (centres undefined)	88.3	123.6	98.7	99.6	3.9	192.8*	101.9	98.2	100.7	107.4	97.4
COc1ccc(Nc2nccc(N(C)C)c2C#N)cc1	/	97.5	93.4	91.2	-8.9	92.8	/	/	/	/	/
CC1C/C(=C/c2cccn2C)C(=O)/C(=C/c2cccn2C)C1 (centres undefined)	94.8	118.7	90.3	96.8	7.1	103.1	/	/	/	/	/
Cc1cccc(Nc2nc(-c3ccccn3)cs2)n1	68.1	173.0*	79.6	68.4	17.8	99.0	/	/	/	/	/	Yeast autofluor=1
Cc1cccnc1Nc1nc(-c2ccccn2)cs1	63.2	104.3	67.2	61.9	-7.1	103.0	165.3*	155.5*	98.0	115.4	88.3	Yeast autofluor=2
C(=N\NC1=NCCN1)/c1ccncc1	105.3	96.0	106.8	106.5	-23.3	109.4	/	/	/	/	/
CN(C)S(=O)(=O)c1cccc(NC(=S)NNC(=O)c2cc3ccccc3cc2O)c1	103.7	99.6	106.6	97.0	8.7	97.1	/	/	/	/	/
CN(C)S(=O)(=O)c1cccc(C(=O)Nc2ccccc2C(=O)NC2CC2)c1	114.8	151.9*	92.5	91.7	-1.3	108.9	103.8	104.8	100.4	101.8	97.7
Cc1ccc(-n2c(C)c(C)c3c(NCCO)ncnc32)cc1	99.6	93.0	103.0	107.8	3.3	104.2	/	/	/	/	/
CC(Oc1ccccc1)C(=O)Nc1nc(-c2ccncc2)cs1 (centres undefined)	100.8	103.9	94.2	100.1	-2.6	100.2	/	/	/	/	/
Cc1ccc2c(c1)nnn2C1CCN(S(=O)(=O)c2ccc(C(=O)N(C)C3CCCCC3)cc2)CC1	28.8	103.5	104.2	63.9	1.0	133.7	96.2	94.3	100.2	108.5	98.8
SMILES	AGP1-GFP MLPCN	LAP4-GFP MLPCN	CIT2-GFP yeast	RPL19A TOR yeast	JMJD2C inh	MEP2 TOR yeast	LAP4 cherry2	MEP2 cherry2	RPL19A GFP CP2	CIT2-GFP pick2	AGP1 GFP CP2	others
Cc1ccc2nc(Cl)c3nnnn3c2c1	84.9	297.9*	65.9	55.6	7.8	97.5	/	/	/	/	/	Yeast autofluor=3.13;Yeast autofl DR=1.14;TORC1 bypass=0
O=C(Nc1ccc(F)cc1)c1ccc2c(=O)n(CC3CCCO3)c(=S)[nH]c2c1 (centres undefined)	100.1	93.3	103.3	106.9	141.8	104.8	/	/	/	/	/
Cc1ccc(C(=O)N2CCCCC2)cc1S(=O)(=O)N1CCOCC1	103.4	98.7	97.2	103.2	-17.8	99.6	/	/	/	/	/
c1ccc(NC2=NCCN2CCCC2CCCCC2)cc1	97.5	92.9	94.4	96.5	1.4	95.7	/	/	/	/	/
Cc1c(C(=O)NNC(=S)Nc2ccc(S(N)(=O)=O)cc2)oc2ccccc12	92.2	70.2	92.8	106.7	-14.3	100.4	/	/	/	/	/
CCNc1nc(Cl)nc(N(NC(C)=O)C(C)CC)n1 (centres undefined)	73.1	98.0	58.4	61.4	-1.0	71.6	101.2	104.8	98.7	101.5	96.6
Cc1cc(C)c2nc(NC(=O)CN3C(=O)NC4(CCCC4)C3=O)sc2c1	105.3	105.9	112.0	100.2	-8.1	99.6	/	/	/	/	/
